Results filed as inconclusive are left out. The source made the active and inactive calls. Rule for the calls: active = hit-call score of the fitted dose curve at least 0.9, where 1 is the maximum; inconclusive = response in the unintended direction; inactive = score below 0.9.
biological target: human Vitamin D Receptor (VDR), VDR (gene 7421) (UniProt P11473); experiment: ATG_VDR_TRANS: Attagene TRANS-FACTORIAL HepG2 Assay for human Vitamin D Receptor (VDR) (AID 2283022)
In short: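 Multiplexed TRANS reporter in HepG2; 24 h treatment; reporter mRNA by RT-PCR plus capillary electrophoresis; upregulation scored relative to DMSO.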

human Vitamin D Receptor (VDR), VDR (gene 7421), sequence (P11473 whole entry, looked up): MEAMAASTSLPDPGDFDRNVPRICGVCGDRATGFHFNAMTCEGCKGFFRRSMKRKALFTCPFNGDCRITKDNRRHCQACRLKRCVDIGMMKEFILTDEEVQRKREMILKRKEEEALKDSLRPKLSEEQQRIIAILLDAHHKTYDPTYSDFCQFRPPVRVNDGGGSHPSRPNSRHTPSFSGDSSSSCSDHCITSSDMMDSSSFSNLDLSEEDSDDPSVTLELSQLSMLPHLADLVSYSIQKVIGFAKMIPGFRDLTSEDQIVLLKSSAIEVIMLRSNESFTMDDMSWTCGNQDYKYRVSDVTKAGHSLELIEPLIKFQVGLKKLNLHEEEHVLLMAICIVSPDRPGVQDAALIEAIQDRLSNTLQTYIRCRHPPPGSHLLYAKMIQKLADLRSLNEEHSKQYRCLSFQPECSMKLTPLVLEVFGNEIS

outcome, inactive:
COC(=O)OC
CCCCOCCOCCOCCOCCO
CCCC(=O)OCCC(C)CCC=C(C)C (centres undefined)
C=C[C@@H](C)CCC=C(C)C
CC(C)=CCCC(C)CC=O (centres undefined)
CCCCCC(CO)CCC (centres undefined)
C=CC(=O)NCOCC(C)C
CCc1ccc(C=O)cc1
CN1[C@@H]2CC(OC(=O)[C@H](CO)c3ccccc3)C[C@H]1[C@@H]1O[C@@H]12 (some centres undefined)
Cc1ccccc1C=O
CCCCO
COC(C)CCO (centres undefined)
OCCOCCOCCOCCO
CC(C)OP(=O)(CP(=O)(OC(C)C)OC(C)C)OC(C)C
CO[Si](CCCn1c(=O)n(CCC[Si](OC)(OC)OC)c(=O)n(CCC[Si](OC)(OC)OC)c1=O)(OC)OC
OCCOc1cccc(OCCO)c1
CCCC(C)C=O (centres undefined)
CCC(=O)OCCC(C)CCC=C(C)C (centres undefined)
CC(=O)C=CC1=C(C)CCCC1(C)C
C=C(C)[C@@H]1CCC2=CC(=O)C[C@@H](C)[C@]2(C)C1
O=Nc1ccc(Nc2ccccc2)cc1
CC(C)=CCO
COc1ccc(Cl)cc1C
CCCC1CCC(=O)O1 (centres undefined)
CCC(C)CCCC(C)(C)O (centres undefined)
COC(=O)Cc1cccc2ccccc12
O=S(=O)(O)c1ccc(O)c2ncccc12
COC(=O)C1=C(C)NC(C)=C(C(=O)OCCN(C)Cc2ccccc2)C1c1cccc([N+](=O)[O-])c1 (centres undefined)
O=c1cc(-c2ccccc2)oc2cc(O)cc(O)c12

— PubChem BioAssay (EPA / NIEHS)
